This is a sample that favours compounds with a hit; in the whole collection about 9.6% have one here.
Ins promoter up = MIN6 insulin promoter up-regulation; MIN6 insulin promoter-GFP reporter, high-content imaging; hits give high values; z-score at 5 µM; 190,000 compounds, 0.3% hits; AID 1625;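 active = z-score above 3 at 5 µM with at least 500 cells counted in the well; inconclusive = wells under 500 cells, flagged as cytotoxic or low count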
PTEN del growth = growth suppressors of cells with PTEN tumor suppressor deletion; HCT116 PTEN-null viability, CellTiter-Glo, 60 h; hits give low values; viability, % at 10 µM; 140,000 compounds, 1.2% hits; AID 827;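 active = viability at or below a set limit, 4 SD under the median of all tested compounds, cut at about 3.7% in these data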;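 also: PTEN knockout HCT116 line with beta catenin targeted HCT116 as companion control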
Autophagy mod = alters autophagy in cells | 190,000 compounds, 0.98% hits | AID 463193 | MEF GFP-LC3 puncta imaging; test concentration mostly 10 µM | calls only at 10 µM (by protocol);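 active = percentage of spot-positive cells more than 3 SD above its plate mean, without a fluorescence outlier flag or 80% toxicity; inconclusive = no clear call, values can overlap the other calls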;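 also: spot-positive cell cutoff set from DMSO-treated cells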
Insulin prom inh = TRM-6 insulin promoter activity inhibition; TRM-6 cells (human fetal islet line), insulin promoter-eGFP reporter, imaging; reporter expression induced with tamoxifen; inhibition, % at 2 µM; 130,000 compounds, 0.9% hits;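 active = inhibition above the mean plus 3 SD, with well images judged a real hit on visual review, cut at about 60% in these data, passing the limit was not always enough; inconclusive = inhibition over the cutoff but images rejected on review; inactive = inhibition not above the cutoff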
HCT116 bCat-KO = beta-catenin-lacking colon tumor cell growth suppression; HCT116 beta-catenin knockout viability, CellTiter-Glo, 60 h; hits give low values; viability, % at 10 µM; 140,000 compounds, 1.5% hits;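 active = viability at or under a set limit, the compound median less 4 SD, cut at about 6% in these data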;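 also: 0% = Hyamine 1622 control at 20 µM and 100% = untreated cell control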
Lmaj promast = reduces viability of Leishmania major promastigotes | 200,000 compounds, 9% hits | inhibition, % at 10 µM | resazurin fluorescence viability | AID 1063; in the data active = inhibition above about 50%;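 also: promastigotes grown with compound for 44 hours at 28 °C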
* marks the source's active call; other numbers are inactive results; i = inactive; ? = inconclusive; / = not tested or not shown; + = active, no number.

SMILES | Ins promoter up | PTEN del growth | Autophagy mod | Insulin prom inh | HCT116 bCat-KO | Lmaj promast
COc1cc(NC(=O)c2ccccc2)c(OC)cc1NC(C)=O | -0.6 | 100.4 | i | 40.9 | 103.5 | 3.3
O=C(Nc1ccccc1F)c1ccc([N+](=O)[O-])s1 | 0.69 | / | i | / | / | 100.3*
Cc1ccc(C)c(-n2nnnc2Sc2nnnn2-c2ccccc2)c1 | / | 1.8* | i | / | 2.0* | 97.5*
COc1cc(C)ccc1OCCOCCOc1ccccc1Br | -0.07 | 87.3 | i | / | 94.7 | 0.5
Cc1ccc(C(=O)N/N=C(\CC(C)C)c2ccccc2)cc1 | 0.29 | 87.7 | i | -14.3 | 87.2 | -3.5
Cc1cc(NC(=O)c2nn3cccnc3c2Cl)no1 | / | 119.9 | i | / | 110.5 | -2.9
CCSC1=C(C#N)C(CC(C)C)C2=C(CCCC2=O)N1 (centres undefined) | 0.34 | / | / | / | / | /
O=C(NCCO)/C(=C\c1cccs1)NC(=O)c1cccs1 | 0.15 | 107.2 | i | -42.9 | 102.2 | -5.7
O=C(Cc1cc(=O)[nH][nH]1)N/N=C/c1c(F)cccc1Cl | 0.14 | / | i | / | / | 2.9
COc1ccc(/C=C/C(=O)C23CC4CC(CC(C4)C2)C3)cc1CN1CCOCC1 | 0.68 | / | i | / | / | 66.3*
O=[N+]([O-])c1ccc(/C=N/NS(=O)(=O)c2ccc(Cl)cc2)o1 | 0.54 | 69.6 | i | 53.3 | 66.8 | 53.4*
C=CCn1c(SCC(N)=O)nc2scc(-c3ccc(C)o3)c2c1=O | -1.41 | / | i | / | / | 0.2
CC(=O)n1cc([C@H]2C=C(C(=O)NCc3ccccc3)O[C@@H](OCCCCO)C2)c2ccccc21 | -1.61 | / | i | / | / | 7.5
CCc1ccc(CNCc2ccc(F)cc2)cc1 | -0.21 | 86.2 | i | 12.5 | 81.3 | 70.8*
COc1ccc(/C=N/NC(=S)Nc2ccccc2)cc1COc1ccc(F)cc1F | 0.36 | 80.5 | i | -22.2 | 81.3 | 54.5*
CC(C)COc1ccc(C(=O)OCCN2CCOCC2)cc1 | 1.2 | 97.5 | i | -300.0 | 95.8 | -0.5
CCc1nnc(NC(=O)c2ccc(S(=O)(=O)N(CC)Cc3ccccc3)cc2)o1 | 0.35 | 12.4 | i | / | 18.4 | 98.5*
N#Cc1ccc(-c2ccc(Cl)cc2)nc1SCC(=O)c1cccc(Cl)c1 | 6.91* | 45.2 | + | 5.4 | 70.0 | 0.5
O=C(Nc1ccc(N2CCN(C(=O)c3ccccc3)CC2)cc1)c1cc2ccccc2o1 | -1.38 | 17.1 | i | -65.0 | 5.6* | -6.8
CCOC(=O)C1CSc2[nH]c(=O)sc2C1c1ccccc1 (centres undefined) | -1.67 | 96.8 | i | 18.9 | 92.0 | 3.1
CNC(=S)SCCOc1ccccc1 | 0.08 | / | / | / | / | /
Cc1ccc(S(=O)(=O)c2cc3ccccc3oc2=Nc2ccc3c(c2)OCCO3)cc1 | 0.1 | 89.2 | i | -21.4 | 91.3 | 97.8*
O=C(NCc1cccnc1)NC1(c2ccccc2)CC1 | -0.08 | 98.2 | i | / | 93.9 | -0.4
CC1=NOC(=O)/C1=C\c1ccc(-c2ccccc2Br)o1 | / | / | i | -14.3 | / | 98.8*
Cc1sc2nc(SCc3ccc(C(=O)O)cc3)n(Cc3ccco3)c(=O)c2c1C | -0.53 | / | / | / | / | /
SMILES | Ins promoter up | PTEN del growth | Autophagy mod | Insulin prom inh | HCT116 bCat-KO | Lmaj promast
Cn1c(C(=O)OC(C(=O)NCc2ccco2)c2ccncc2)cc2sccc21 (centres undefined) | -0.53 | 99.8 | i | i | 97.3 | 34.0
O=C(NCCC1CC1(Cl)Cl)Nc1ccccc1 (centres undefined) | -0.45 | / | / | / | / | /
COc1cc2nc(N3CCN(C(=O)c4ccco4)CC3)nc(N)c2cc1OC | 0.04 | 5.0 | i | 22.7 | 7.2 | 100.3*
CC(C)COc1ccc(C(=O)CCN2CCCCC2)cc1 | -1.28 | 90.2 | i | 0.0 | 91.8 | 96.4*
COCCCNC(=O)c1cccn2c(=O)c3cc4ccccc4cc3nc12 | 1.65 | 3.9 | i | -5.3 | 4.3* | 89.6*
c1ccc(-c2nc(N3CCCCCC3)c3ccccc3n2)nc1 | -1.52 | 3.4* | i | / | 3.8* | 100.5*
OC[C@H](O)[C@H](O)[C@@H](O)[C@@H](O)[C@@H]1SC(c2ccccc2)=NN1c1ccccc1 | -0.67 | / | / | / | / | /
Cc1ccc(S(=O)(=O)c2nc(NCCN(C)C)sc2Cl)cc1 | -1.34 | 87.6 | i | -30.8 | 87.6 | 89.0*
CCOC(=O)c1nnn(-c2nonc2N)c1-c1ccc(OCC)cc1 | 3.82* | 95.2 | i | 0.0 | 99.2 | 12.9
CC1CN(C(=O)/C=C/c2ccc([N+](=O)[O-])s2)CC(C)O1 (centres undefined) | -0.22 | / | i | -300.0 | / | 82.4*
CCOC(=O)N/N=C/c1c(F)c(F)c(F)c(F)c1F | 0.79 | 87.1 | i | 5.4 | 84.6 | 65.3*
O=C(CSc1n[nH]c(-c2cccs2)n1)N1CCCc2ccccc21 | -0.79 | 94.6 | i | -20.9 | 98.7 | -0.4
C/C(=N\NC(=O)C1CC1c1ccccc1)c1cccc([N+](=O)[O-])c1 (centres undefined) | -0.28 | 70.4 | i | -4.2 | 86.0 | -0.3
COC(=O)c1nn2c(C(F)(F)F)cc(-c3ccc(Br)o3)nc2c1Br | 0.23 | / | + | -38.5 | / | 3.2
Cc1nn(-c2ccccc2)c(Cl)c1CN(C(=O)CCl)c1cccc2ccccc12 | -1.4 | 1.4* | i | i | 1.8* | 98.7*
COC(=O)C(Cc1ccccc1)NC(=O)c1cc(=O)[nH]c2ccccc12 (centres undefined) | 1 | / | i | / | / | -1.5
Cc1nc2ncccn2c1-c1csc(Nc2ccc(O)cc2)n1 | 1.88 | / | i | / | / | 10.0
COC(=O)C1=C(O)/C(=C\c2ccc(CNS(=O)(=O)c3ccccc3)o2)N=C1C | 1.25 | 100.5 | i | 31.6 | 101.4 | 37.1
COc1cc2c(C(=O)NCCCOC(C)C)cn(CC(C)C)c(=O)c2cc1OC | 0.06 | 102.6 | i | / | 77.5 | -2.6
O=C(NC1CC2CCCC(C1)N2S(=O)(=O)c1ccccc1)C1CCCCC1 (centres undefined) | / | 74.4 | i | 28.6 | 72.9 | 19.6
O=C(COC(=O)c1ccc([N+](=O)[O-])s1)Nc1ccccc1 | 0.78 | 93.0 | i | 2.6 | 90.7 | 38.1
CN1CCN(C(=O)c2ccc(CSc3ccc(Cl)cc3)cc2)CC1 | -0.31 | 75.3 | i | / | 76.1 | 100.3*
O=[N+]([O-])c1ccc(-c2ccc(/C=N/Nc3nc(NCc4ccccc4)nc(N4CCOCC4)n3)o2)cc1 | / | / | + | -200.0 | / | 13.5

Screening data as filed in PubChem BioAssay.
